Source: PubChem BioAssay (NCATS)
Records with an inconclusive call do not appear. Activity calls are given as the source filed them. Calls follow the shape of the dose curve; as a rule, active = well fitted curve in the direction sought with a large enough effect; inconclusive = small, poorly fitted or top-dose-only effect, or another doubt; inactive = no such curve, though single readings can be large; an effect the other way counts as inactive or inconclusive.

Columns and labels:
[1] = U-118MG Cancer Cell Toxicity qHTS against the NCATS CANVASS Library (AID 1347351); also: potency is read from the fitted curve at half-maximal effect
How it was run: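 Quantitative HTS format: an 11-concentration series was applied to 1000 cells/well following a 4-hour attachment. Cultures ran 72 hours before ATP luminescence detection by CellTiter-Glo.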

[2] = A2780 Cisplatin Sensitive Ovarian Cancer Cell Toxicity qHTS against the NCATS CANVASS Library (AID 1347353); also: nearly all actives have a fitted effect of over 60% in size; also: potency is read from the fitted curve at half-maximal effect
How it was run: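 750 cells/well, 4 h settle; 11-pt cpd titration; 72 h, 37 °C, 5% CO2; ATPLite 10 min RT; luminescence read.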

[3] = UWB1.289-WTBRCA1 Cancer Cell Toxicity qHTS against the NCATS CANVASS Library (AID 1347354); also: potency is read from the fitted curve at half-maximal effect
How it was run: (§1)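 1000 cells/well, 4 h pre-incubation 37 °C/5% CO2; 11-pnt titration; 72 h; CellTiter-Glo 15 min RT, luminescence.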

[4] = HEK-293 Cancer Cell Toxicity qHTS against the NCATS CANVASS Library (AID 1347355); also: nearly all actives have a fitted effect of over 65% in size; also: potency is read from the fitted curve at half-maximal effect
How it was run: as §1

[5] = HPAF-II 12hr Apoptosis Induction qHTS against the NCATS CANVASS Library (AID 1347358)
How it was run: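 Caspase-Glo 3/7 luminescence (DEVD substrate) reports caspase activity in HPAF-II cells after 12 h compound treatment at 37 degrees C. Compounds were tested in an 11-point series. Doxorubicin served as control.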

[6] = tested on: NAD(P)H diaphorase (Clostridium kluyveri); experiment: Diaphorse counterscreen qHTS: Assay Interference Panel against the NCATS CANVASS Library (AID 1347362)
How it was run: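 Counterscreen for coupling-enzyme interference: resorufin fluorescence from resazurin/NADH turnover, read after 5 min at room temperature. Compounds were tested over an 11-point series after 15 min dark preincubation with diaphorase in PBS-Tween.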

[7] = KB-8-5-11 Cancer Cell Toxicity qHTS against the NCATS CANVASS Library (AID 1347364); also: nearly all actives have a fitted effect of over 75% in size; also: potency is read from the fitted curve at half-maximal effect
How it was run: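 CellTiter-Glo luminescence after 72 h exposure; 500 KB-8-5-11 cells/well, DMEM/10% FBS, 37C, 5% CO2; compounds in 11-pt qHTS. Follow-up confirmation included medium with 1uM tariquidar.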

[8] = SDT Cancer Cell Toxicity qHTS against the NCATS CANVASS Library (AID 1347365); also: nearly all actives have a fitted effect of over 60% in size; also: potency is read from the fitted curve at half-maximal effect
How it was run: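 Luminescent ATP read-out (CellTiterGlo) after 72 hr compound exposure of dog glioma SDT cells, 500 per well. Eleven-point titrations; bortezomib titration run alongside as control.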

[9] = target: Nuclear receptor subfamily 1 group I member 3 (Homo sapiens) (UniProt Q14994); experiment: qHTS for Constitutive Androstane Receptor (CAR) Antagonist screened against the NCATS CANVASS Library (AID 1347372); also: potency is read from the fitted curve at half-maximal effect
How it was run: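 Antagonist mode: compound added alongside 50 nM CITCO to HepG2-hCAR-CYP2B6 reporter cells, 24hr at 37C. Viability by CellTiter-Fluor fluorescence, then CAR-driven luciferase by ONE-Glo luminescence.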

[10] = qHTS for Hypoxia signaling pathway (HIF-1) antagonists against the NCATS CANVASS Library (AID 1347374);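 also: HRE-bla ME-180 cells stimulated with cobalt chloride to stabilize HIF-1alpha; series mostly up to about 38 µM; nearly all actives have a fitted effect of over 60% in size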
How it was run: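 Beta-lactamase reporter under HRE control in ME-180 cells; CoCl2 stimulus (60 uM solution as added), compounds 11-pt qHTS, 17 h 37C. CCF4 dye 2 h RT, 460/530 nm emission. CellTiter-Glo viability in same wells.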

[11] = qHTS for Hypoxia signaling pathway (HIF-1) agonists against the NCATS CANVASS Library (AID 1347375); also: potency is read from the fitted curve at half-maximal effect
How it was run: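 Read-out: beta-lactamase FRET (CCF4-AM, ex 405, em 460 and 530 nm) after 2 h at room temperature. ME-180 cells stably carrying HRE-bla were treated 17 h at 37C with compounds in an 11-point concentration series.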

[12] = DH5-alpha competent E. coli microbial cell viability qHTS against the NCATS CANVASS Library (AID 1347377); conditions: outcome: dose series up to 46.1 µM unless noted
How it was run: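 Luminescent ATP read-out (BacTiter-Glo, 20 min RT) after overnight 37C culture of DH5-alpha E. coli with compounds; daunomycin control at 0.2 nM–9.2 uM final.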

[13] = qHTS for H2AX Agonists against the NCATS CANVASS Library (AID 1347378); also: potency is read from the fitted curve at half-maximal effect
How it was run: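 Phospho-H2AX (S139) in CHO-K1 lysates measured by HTRF, reported as 665/615 nm emission ratio after 24 hr antibody incubation at room temperature. Cells were first treated with a compound series for 3 hr at 37C (0.76% DMSO final).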

[14] = Cytotoxicity qHTS for assessment of Hepg2 cells membrane integrity screened against the NCATS CANVASS Library (AID 1347387)
How it was run: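 LDH release read by fluorescence (560 nm ex/590 nm em) after CytoTox-ONE addition and 10 min RT; signal tracks lysed cells. HepG2, 2000 cells/well, plated overnight; compound 5 hr, 37C, 5% CO2, final 0.59 nM - 46 uM, 11 points.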

[15] = qHTS for Activators of p53 Stress Response Pathway screened against the NCATS CANVASS Library (AID 1347388)
How it was run: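 Beta-lactamase reporter driven by p53 response elements in HCT-116 cells, read as the 460 nm/530 nm emission ratio after CCF4 loading, following 16 h of exposure to an 11-point series. Cell viability was measured in the same wells by CellTiter-Glo luminescence.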

[16] = qHTS assay for small molecule disruptors of mitochondrial membrane potential screened against the NCATS CANVASS Library (AID 1347389); also: nearly all actives have a fitted effect of over 60% in size; also: potency is read from the fitted curve at half-maximal effect
How it was run: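 Red/green fluorescence ratio read-out: J-aggregates ex 540/em 590 nm, monomers ex 490/em 535 nm. HepG2, 1 hr compound treatment, then 30 min Mito-MPS dye at 37C. 11-pt qHTS concentration series.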

[17] = Secretion counterscreen for inhibitors of the SERCaMP assay screened against the NCATS CANVASS Library (AID 1347390);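 also: light from luciferase secreted into medium read as a measure of general secretion; series mostly up to about 77 µM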
How it was run: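 Counterscreen for secretory-pathway interference: after 4 h attachment, SH-SY5Y-GLuc cells were exposed 20 hours to compounds (final 0.001 - 77 uM), then coelenterazine added and GLuc luminescence recorded; Brefeldin A served as control.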

[18] = qHTS for inhibitors of ER calcium dysfunction: SERCaMP assay screened against the NCATS CANVASS Library (AID 1347393); also: nearly all actives have a fitted effect of over 40% in size; also: potency is read from the fitted curve at half-maximal effect
How it was run: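 Thapsigargin-induced ER calcium depletion drives GLuc-SERCaMP secretion from SH-SY5Y cells; compounds given 16 h beforehand were scored by lowered coelenterazine luminescence after 4 h challenge.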

[19] = Viability qHTS for inhibitors of the SERCaMP assay screened against the NCATS CANVASS Library (AID 1347400); also: nearly all actives have a fitted effect of over 70% in size; also: potency is read from the fitted curve at half-maximal effect
How it was run: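 CellTiter-Glo luminescence readout after 48 h compound exposure (11-pnt qHTS series) of SH-SY5Y-GLuc SERCaMP MJH297 cells seeded at 1000 cells/well; bortezomib positive control.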

[20] = G06 Cancer Cell Toxicity qHTS against the NCATS CANVASS Library (AID 1347368); also: nearly all actives have a fitted effect of over 60% in size; also: potency is read from the fitted curve at half-maximal effect
How it was run: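 ATP luminescence (CellTiterGlo) readout of cytotoxicity. Canine G06 glioma cells, 500/well, 72 hr incubation at 37C with compounds; bortezomib titration served as control.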

Measured: Potency

Sequence of Nuclear receptor subfamily 1 group I member 3 (Homo sapiens) (Q14994 whole entry, looked up): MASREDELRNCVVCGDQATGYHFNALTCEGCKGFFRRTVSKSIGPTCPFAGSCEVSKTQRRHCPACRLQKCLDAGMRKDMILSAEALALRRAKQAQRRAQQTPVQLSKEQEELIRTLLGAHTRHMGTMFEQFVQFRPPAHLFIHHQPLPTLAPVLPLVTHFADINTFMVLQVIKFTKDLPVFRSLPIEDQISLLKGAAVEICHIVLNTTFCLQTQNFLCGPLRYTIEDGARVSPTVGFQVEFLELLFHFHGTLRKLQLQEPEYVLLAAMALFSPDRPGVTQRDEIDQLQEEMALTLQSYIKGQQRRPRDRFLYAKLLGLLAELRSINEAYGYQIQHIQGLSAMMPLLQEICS

Cc1cc(O)cc2oc(C[C@H](C)O)cc(=O)c12
active: [8] 1.48 µM
inactive: [1] | [2] | [3] | [4] | [5] | [6] | [7] | [9] | [10] | [11] | [12] | [13] | [14] | [15] | [16] | [17] | [18] | [19]

O=C(O)[C@@]12CO[C@@]3(O)C4CCN(CC[C@H]31)[C@H]4c1c2[nH]c2ccccc12
inactive: [1] | [2] | [3] | [4] | [5] | [6] | [7] | [8] | [20] | [9] | [10] | [11] | [12] | [13] | [14] | [15] | [16] | [17] | [18] | [19]

CC1(C)[C@H](Br)CC[C@]23C[C@]4(C)C(=O)CC12C[C@H]34
inactive: [1] | [2] | [3] | [4] | [5] | [6] | [7] | [8] | [20] | [9] | [10] | [11] | [12] | [13] | [14] | [15] | [16] | [17] | [18] | [19]

CN1CC[C@]2(c3cccc4c3N[C@@H]3N(C)CC[C@]43[C@@]34CCN(C)[C@@H]3Nc3c([C@]56CCN(C)[C@H]5Nc5ccccc56)cccc34)c3ccccc3N[C@H]12
inactive: [6] | [16] | [18]
active: [1] 6.68 µM | [2] 9.35 µM | [3] 10.6 µM | [4] 2.96 µM | [7] 9.35 µM | [8] 1.32 µM | [20] 2.64 µM | [9] 26.3 µM | [11] 9.41 µM | [13] 13.7 µM | [19] 4.8 µM

COc1cc(O)c2c3c(c(O)cc(C)c13)C(=O)OC2
inactive: [1] | [2] | [3] | [4] | [5] | [7] | [8] | [20] | [9] | [10] | [11] | [12] | [13] | [14] | [15] | [17] | [19]
active: [16] 18.6 µM

C[C@@H]1C[C@H]2C[C@]3(CCCCN3C)[C@@H]3C[C@H]2[C@H](C1)N(C)C3
inactive: [1] | [2] | [3] | [5] | [6] | [7] | [8] | [9] | [10] | [11] | [12] | [13] | [14] | [15] | [16]
active: [20] 18.7 µM | [18] 30.5 µM
